Screening data deposited in PubChem BioAssay by National Center for Advancing Translational Sciences (NCATS).
LT uptake inh: qHTS Assay for Anthrax Lethal Toxin Internalization; Potency, µM (titrated, usually from 40 µM), inactives show top-dose activity change, negative = inhibition, hits mostly inhibitors; AID 912, 2007; 0.67% of 70,000 active; Cells, anthrax lethal toxin internalization, FRET ratio (460/530); also: % is scaled to controls: 0 for no effect and ±100 for the full control effect; nearly all actives have a fitted effect of over 50% in size
AmpC det inh: Promiscuous and Specific Inhibitors of AmpC Beta-Lactamase (assay with detergent); P00811; purified AmpC, nitrocefin hydrolysis with detergent; Potency, µM (top dose mostly 28.7 µM), without a hit: at the top dose activity change, negative = inhibition; 0.09% of 71,000 active; active = well fitted curve in the direction sought with a large enough effect; inconclusive = small, poorly fitted or top-dose-only effect; also: % is scaled to controls: 0 for no effect and ±100 for the full control effect
Target sequence (P00811 whole entry, looked up): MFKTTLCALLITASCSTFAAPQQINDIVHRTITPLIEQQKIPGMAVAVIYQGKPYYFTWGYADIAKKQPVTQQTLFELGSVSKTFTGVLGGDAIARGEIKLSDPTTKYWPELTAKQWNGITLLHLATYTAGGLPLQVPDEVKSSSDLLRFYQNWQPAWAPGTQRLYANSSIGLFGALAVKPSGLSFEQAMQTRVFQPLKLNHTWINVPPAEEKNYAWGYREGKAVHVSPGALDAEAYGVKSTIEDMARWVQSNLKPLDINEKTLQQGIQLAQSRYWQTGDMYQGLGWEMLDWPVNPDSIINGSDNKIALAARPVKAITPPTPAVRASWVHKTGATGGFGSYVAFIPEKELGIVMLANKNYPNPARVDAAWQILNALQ
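E. coli AmpC (5.3 nM) in 20 mM phosphate pH 7.0 with 0.01% Triton X-100, preincubated 15 min RT with compound; nitrocefin (2 uL of 800 uM stock) hydrolysis followed by 480 nm absorbance every 20 s over 4 min.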
AmpC inh no det: Promiscuous and Specific Inhibitors of AmpC Beta-Lactamase (assay without detergent); P00811; AmpC nitrocefin hydrolysis, absorbance 480 nm, no detergent; Potency, µM (top dose mostly 28.7 µM), inactives show at the highest dose activity change, negative = inhibition; 1.8% of 71,000 active; AID 585, 2007; also: % of control where 0% means no effect
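AmpC, 20 mM phosphate pH 7.0; 15 min cpd preinc, RT; start with nitrocefin (800 uM stock); A480 kinetic read, 20 s intervals, 4 min. No-enzyme wells = negative control.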
Prx2 Sm inh: Schistosoma Mansoni Peroxiredoxins (Prx2); Schistosoma mansoni peroxiredoxin 2 (Prx2); Potency, µM; S. mansoni Prx2 activity coupled to TGR/GSH (TGR is thioredoxin glutathione reductase), NADPH fluorescence loss, qHTS; 0.07% of 65,000 active
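qHTS, coupled TGR/Prx2 format; 15 min compound preincubation at RT; reaction started with H2O2 (2.5 mM aliquot); kinetic NADPH fluorescence decrease, ex 365/em 450 nm.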
* = called active by the depositor; [ ] = remark or other dose. Only some compounds are listed: those with a hit (about 2.6% of all), similar ones and a draw of the others. Unless noted, calls follow the shape of the full dose curve. Potency is read from the fitted curve at half-maximal effect.

Screening O=c1cc(O)cc(/C=C\c2ccc(O)c(O)c2)o1 returned LT uptake inh -1%, AmpC det inh -3%, AmpC inh no det 6.3µM* and Prx2 Sm inh >57.
For CCOC(=O)C1CCCN(c2c(Nc3ccc(C)c(C)c3)c(=O)c2=O)C1 (stereo not given) the results were LT uptake inh inconclusive, AmpC det inh 13%, AmpC inh no det 3.2µM*[single pt active] and Prx2 Sm inh >57.
For NC(=O)CI the results were LT uptake inh 0%, AmpC det inh -12%, AmpC inh no det 13µM* and Prx2 Sm inh inconclusive.
`CCc1cc(=O)oc2cc(C)c3c(C)coc3c12` gave LT uptake inh -16%, AmpC det inh -4%, AmpC inh no det -8% and Prx2 Sm inh >57.
`O=C(NCCN1C(=O)C2C3C=CC(C3)C2C1=O)Nc1ccccc1O` (stereo not given) gave LT uptake inh -6%, AmpC det inh 14%, AmpC inh no det 4µM*[single pt active] and Prx2 Sm inh >57.
For O=Cc1ccc(C(=O)O)cc1 the results were LT uptake inh -6%, AmpC det inh 6% and AmpC inh no det 3%.
Screening CC(=O)n1cc(-c2ccncc2)c2ccccc21 returned LT uptake inh 15%, AmpC det inh 10%, AmpC inh no det 3.2µM*[single pt active] and Prx2 Sm inh >57.
Screening COc1cc(OC)c(C2CC(=O)N3CN(C)CSC3=C2C#N)cc1OC (stereo not given) returned LT uptake inh -23%, AmpC det inh 9%, AmpC inh no det 4µM*[single pt active] and Prx2 Sm inh >57.
CCOC(=O)CSc1nnc(N)s1 was read as LT uptake inh inconclusive, AmpC det inh 2%, AmpC inh no det -11% and Prx2 Sm inh >57.
Screening O=C(Nc1ccccc1)C1=C(O)CC(c2ccco2)CC1=Nc1ccccc1 (stereo not given) returned LT uptake inh -2%, AmpC det inh 21%, AmpC inh no det 7.9µM* and Prx2 Sm inh >57.
Screening CCOC(=O)CCS(=O)(=O)c1nc(-c2ccccc2)cc(C(F)(F)F)n1 returned LT uptake inh inconclusive, AmpC det inh 1%, AmpC inh no det 16% and Prx2 Sm inh >57.
For Cn1c(=O)c(-c2ccccc2)nc2cnc(Oc3ccccc3)nc21 the results were LT uptake inh -17%, AmpC det inh -2%, AmpC inh no det 2% and Prx2 Sm inh >11.
`Cc1cccc(C2CC(c3ccc(F)cc3)Nc3nc(N)nn32)c1` (stereo not given) gave LT uptake inh 8%, AmpC det inh 11%, AmpC inh no det 4µM*[single pt active] and Prx2 Sm inh >57.
Cc1c(O)ccc(C(=O)COc2ccccc2F)c1O was read as LT uptake inh 10µM*, AmpC det inh 6%, AmpC inh no det -9% and Prx2 Sm inh >57.
CCOC(=O)c1cccc(NC(=O)CN2C(=O)C3C4C=CC(C4)C3C2=O)c1 (stereo not given) was read as LT uptake inh 9%, AmpC det inh 4%, AmpC inh no det 3% and Prx2 Sm inh >57.
`O=[N+]([O-])c1cc(C(F)(F)F)cc([N+](=O)[O-])c1Cl` gave LT uptake inh 0%, AmpC det inh 13% and AmpC inh no det -3%.
`COc1ccc(-c2nc(CSCC(=O)N3CCN(c4cccc(C)c4)C(C)C3)c(C)o2)cc1OC` (stereo not given) gave LT uptake inh 10µM*, AmpC det inh 10%, AmpC inh no det 152% and Prx2 Sm inh >57.
`CCc1c2c(nc3ccc(OC)cc13)OC(CC)C2` (stereo not given) gave LT uptake inh 5%, AmpC det inh 19%, AmpC inh no det 53% and Prx2 Sm inh >57.
For CS(=O)(=O)N1CCC2(CCCN(c3cccc(-c4ccccc4)c3)C2)CC1 the results were LT uptake inh inconclusive, AmpC det inh 1%, AmpC inh no det 49% and Prx2 Sm inh >57.
For N#Cc1c(NC(=O)Cn2c(=O)oc3ccccc32)oc(-c2ccccc2)c1-c1ccccc1 the results were LT uptake inh 10µM*, AmpC det inh 1%, AmpC inh no det 13µM* and Prx2 Sm inh >57.
